# In PubChem BioAssay (NCATS):
# Inconclusive results are not listed. A call without a number means that no potency is given here. Activity calls are given as the source filed them. Unless noted, calls follow the shape of the dose curve; as a rule, active = well fitted curve in the direction sought with a large enough effect; inconclusive = small, poorly fitted or top-dose-only effect, or another doubt; inactive = no such curve, though single readings can be large; an effect the other way counts as inactive or inconclusive.
# Columns and labels:
# [1] = target: Transient receptor potential cation channel subfamily V member 1 (Homo sapiens) (UniProt Q8NER1); assay: HTS Assay for Compounds that Act as Enhancers of the Vanilloid Receptor 1 (AID 488979)
# In short: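 TRPV1-expressing cells loaded with Fluo-8 calcium dye; compounds added and calcium influx read kinetically for 3 min (agonist phase), then capsaicin at EC20 added and read 2 min more for enhancement. Fluorescence ex 480/em 520 nm.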
# [2] = target: Thyrotropin receptor (Homo sapiens) (UniProt P16473); assay: qHTS Assay for Antagonists of the Thyroid Stimulating Hormone Receptor (AID 488980); also: series mostly up to about 58 µM
# In short: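 Inhibition of TSH-stimulated cAMP accumulation was quantified by homogeneous time-resolved FRET in TSHR-transfected HEK293 cells. Agonist: TSH, 4 nM final (EC80).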
# [3] = target: D(1A) dopamine receptor (Homo sapiens) (UniProt P21728); assay: HTS Assay for Allosteric Agonists of the Human D1 Dopamine Receptor: Primary Screen for Agonists (AID 488981)
# In short: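 Tetracycline-induced HEK293 T-REx cells force-coupled to calcium signalling were incubated overnight at 30 C and dye-loaded at room temperature. Calcium flux over 180 s after compound addition flagged agonists; a further 180 s read after EC20 dopamine flagged potentiators.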
# [4] = target: D(1A) dopamine receptor (Homo sapiens) (UniProt P21728); assay: HTS Assay for Allosteric Agonists of the Human D1 Dopamine Receptor: Primary Screen for Antagonists (AID 488983);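 also: calcium flux response to an EC80 dopamine challenge measured with no-wash dye; nearly all actives have a fitted effect of over 65% in size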
# In short: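 Tetracycline-induced HEK293 T-REx cells expressing force-coupled D1 were plated overnight at 30 C, dye-loaded for calcium, and read kinetically. Compounds were pinned in, then an EC80 dopamine challenge followed after 180 s to reveal antagonism.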
# [5] = Validation screen for small molecules that induce genotoxicity in human embryonic kidney (HEK293T) cells expressing luciferase-tagged ELG1 (AID 493106); also: potency is read from the fitted curve at half-maximal effect
# In short: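 HEK293T cells expressing luciferase-tagged ELG1 were exposed to compound or DMSO vehicle for 16 hr at 37 °C, 5% CO2. Genotoxic stress raises ELG1 levels, so increased luciferase signal after ONE-Glo addition and 30 min at room temperature marks hits.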
# [6] = target: ATPase family AAA domain-containing protein 5 (Homo sapiens) (UniProt Q96QE3); assay: Validation screen for small molecules that inhibit ELG1-dependent DNA repair in human embryonic kidney (HEK293T) cells expressing luciferase-tagged ELG1 (AID 493107);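 also: cells co-treated with the DNA-damaging agent 5-fluorouridine alongside compound; series mostly up to about 46 µM; inhibitors lower the ELG1-luciferase luminescence signal; nearly all actives have a fitted effect of over 70% in size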
# In short: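 HEK293T cells expressing luciferase-tagged ELG1 were co-treated with 5-fluorouridine and compound or DMSO for 16 hr at 37 °C, 5% CO2. Luciferase activity was then read with ONE-Glo after 30 min at room temperature; suppressed signal indicates blocked ELG1 function.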
# [7] = target: Thyrotropin-releasing hormone receptor (Homo sapiens) (UniProt P34981); assay: qHTS for Small Molecule Agonists and Allosteric Enhancers of Human TRH Receptor: Validation Screen for Agonists (AID 493127;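 active = calcium activation more than 3 SD above the typical response in the agonist read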;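 also: intracellular calcium rise by fluo-8 fluorescence before TRH EC20 addition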); conditions: TRH receptor agonist cell assay; at 2 µM; stronger effect = higher value
# In short: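 TRHR-expressing cells were plated overnight in serum-containing medium, then loaded with fluo-8 calcium dye at room temperature for 30 min–1.5 h. After a 10 s baseline, compound was pin-transferred and calcium fluorescence (ex 480/em 530) read kinetically for agonist response.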
# [8] = Nrf2 qHTS screen for inhibitors: Validation (AID 493153; active = well fitted inhibition curve with a large enough effect in the main read-out, with a control signal flat, not every such curve was filed as active); conditions: viability change: measured here: cytotoxicity max response
# In short: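 A549 cells carrying an ARE-driven firefly luciferase reporter, in 5% FBS OPTI-MEM, were treated with compounds in concentration-response for 18-24 h at 37°C. Viability was read by CellTiter-Fluor fluorescence, then Nrf2 activity by luciferase luminescence.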
# [9] = target: Galactokinase (Homo sapiens) (UniProt P51570); assay: qHTS Validation Assay for Inhibitors of Human Galactokinase (GALK) (AID 493189)
# In short: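 Enzyme activity is inferred from ATP consumption: human GALK phosphorylates galactose (100 uM) using 35 uM ATP for 1 h at room temperature, and luciferase-based Kinase-Glo Plus reports unconsumed ATP.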
# [10] = target: Peptidyl-prolyl cis-trans isomerase NIMA-interacting 1 (Homo sapiens) (UniProt Q13526); assay: qHTS Validation Assay to Find Inhibitors of Pin1 (AID 504536; active = well fitted inhibition curve with a large enough effect in the polarisation, with a control signal flat, not every such curve was filed as active; the % refers to the polarisation)
# In short: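 Fluorescence polarization competition: compounds (titration) displace HiFluor-488-labeled Pin1-1b peptide from Pin1 (0.3 uM final) in pH 7.5 HEPES buffer with DTT, 10 min at room temperature; %Activity normalized to no-enzyme wells, curves fitted.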
# [11] = target: Phosphoglycerate kinase, glycosomal (Trypanosoma brucei brucei) (UniProt P07378); assay: qHTS Validation Assay to Find Inhibitors of Phosphoglycerate Kinase (AID 504547)
# In short: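 Substrate/PGK mix plus compound; reaction started with GAPDH (100nM final) to form 1,3-BPG; 60 min RT; Kinase-Glo Plus 10 min; luminescence. TEA 100mM pH 7.6, MgCl2 5mM, Tween-20 0.01%.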
# [12] = target: phosphoglycerate mutase (Leishmania major) (UniProt Q4Q090); assay: qHTS Validation Assay to Find Inhibitors of Phosphoglycerate Mutase (AID 504548); also: series mostly up to about 58 µM
# In short: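 Luminescent end-point read-out via Kinase-GloPlus after a 10-minute development. Reaction: 1.25nM Leishmania major PGAM with substrate and compound, 45 minutes at room temperature in TEA buffer (pH 7.6) with MgCl2 and Tween-20.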
# [13] = target: Ubiquitin carboxyl-terminal hydrolase 1 (Homo sapiens) (UniProt O94782); assay: Inhibitors of USP1/UAF1: Pilot qHTS (AID 504865);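 also: rhodamine fluorescence freed from ubiquitin-rhodamine substrate followed over time; top concentration of the series differs between compounds; nearly all actives have a fitted effect of over 35% in size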
# In short: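 Enzyme-free wells gave the negative control, while test wells held 1nM USP1/UAF1 preincubated with compound for 15 min at room temperature. Ub-Rho at 150nM final started the reaction, and fluorescence at 480/540 nm was recorded kinetically.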
# [14] = target: Voltage-gated inwardly rectifying potassium channel KCNH2 (Homo sapiens) (UniProt Q12809); assay: qHTS Assay for Small Molecule Inhibitors of the Human hERG Channel Activity (AID 588834);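 also: top concentration of the series differs between compounds; lower thallium flux fluorescence means stronger hERG block; nearly all actives have a fitted effect of over 50% in size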
# In short: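 Blockade is seen as reduced FluxOR thallium-flux fluorescence in U2OS cells expressing hERG from a BacMam construct, in Opti-MEM with 2% FCS. Concentration-response data fitted to the Hill equation for AC50.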
# [15] = target: Glutaminase kidney isoform, mitochondrial (Homo sapiens) (UniProt O94925); assay: qHTS for Inhibitors of Glutaminase (GLS): LOPAC Validation (AID 624146); also: potency is read from the fitted curve at half-maximal effect; nearly all actives have a fitted effect of over 60% in size
# In short: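 Compounds were pin-transferred onto hKGA, after which L-glutamine (1 mM solution) and a detection mix of glutamate oxidase, HRP and Amplex Red were added. Initial and 30 min RT fluorescence reads were collected.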
# [16] = qHTS of Trypanosoma Brucei Inhibitors: LOPAC Validation (AID 624147)
# In short: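 Luminescent Kinase-Glo Plus end-point after 45 min room-temperature reaction of T. brucei pyruvate kinase started with 130 uM ADP (final). Buffer TEA 50 mM pH 7.2 with KCl, MgCl2, BSA, Tween-20; titration-based qHTS with fitted concentration-effect curves.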
# [17] = target: Glucagon-like peptide 1 receptor (Homo sapiens) (UniProt P43220); assay: qHTS of GLP-1 Receptor Agonists: LOPAC Validation (AID 624148);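 also: higher luminescence signal means agonism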
# In short: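 HEK293 cells stably co-expressing a cAMP-responsive luciferase reporter and a hypersensitive GLP-1R were plated 12 h at 37 °C and exposed to compounds for 4-6 hr at 37 °C, 5% CO2. Luminescence was read 12 min after adding detection reagent.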
# [18] = qHTS of Nrf2 Activators: LOPAC Validation (AID 624149)
# In short: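 AREc32 cells carrying an ARE-driven firefly luciferase were grown overnight in OPTI-MEM with 5% FBS, then exposed to compounds for 24 hr at 37 deg C. Luciferase signal was read after 30 min with Steady-Glo at RT.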
# [19] = HTS Assay for Allosteric Antagonists of the Human D2 Dopamine Receptor: Hit Validation in HTRF (AID 624455);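 also: stable D1 dopamine receptor cell line scored for blocking the D1 response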
# In short: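 Hits were examined in an HTRF assay using cells stably expressing the D1 dopamine receptor, scoring inhibition of the D1-mediated response. The preceding primary screen tracked calcium flux after an EC80 dopamine addition in force-coupled, inducible Hek293 Trex D2 cells.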
# D(1A) dopamine receptor (Homo sapiens), sequence (P21728 whole entry, looked up): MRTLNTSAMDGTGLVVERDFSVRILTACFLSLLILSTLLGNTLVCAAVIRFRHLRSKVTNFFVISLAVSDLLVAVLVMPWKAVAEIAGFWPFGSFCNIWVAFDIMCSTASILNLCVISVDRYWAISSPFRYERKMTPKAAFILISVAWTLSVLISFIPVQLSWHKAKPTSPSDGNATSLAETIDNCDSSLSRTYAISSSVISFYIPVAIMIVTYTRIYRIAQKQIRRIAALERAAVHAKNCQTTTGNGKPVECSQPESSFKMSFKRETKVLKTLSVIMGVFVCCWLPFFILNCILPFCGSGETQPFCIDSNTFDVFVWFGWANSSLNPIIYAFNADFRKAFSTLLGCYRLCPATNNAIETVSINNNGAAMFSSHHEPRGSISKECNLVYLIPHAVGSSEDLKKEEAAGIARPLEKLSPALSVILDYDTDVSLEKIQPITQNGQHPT
# Phosphoglycerate kinase, glycosomal (Trypanosoma brucei brucei), sequence (P07378 whole entry, looked up): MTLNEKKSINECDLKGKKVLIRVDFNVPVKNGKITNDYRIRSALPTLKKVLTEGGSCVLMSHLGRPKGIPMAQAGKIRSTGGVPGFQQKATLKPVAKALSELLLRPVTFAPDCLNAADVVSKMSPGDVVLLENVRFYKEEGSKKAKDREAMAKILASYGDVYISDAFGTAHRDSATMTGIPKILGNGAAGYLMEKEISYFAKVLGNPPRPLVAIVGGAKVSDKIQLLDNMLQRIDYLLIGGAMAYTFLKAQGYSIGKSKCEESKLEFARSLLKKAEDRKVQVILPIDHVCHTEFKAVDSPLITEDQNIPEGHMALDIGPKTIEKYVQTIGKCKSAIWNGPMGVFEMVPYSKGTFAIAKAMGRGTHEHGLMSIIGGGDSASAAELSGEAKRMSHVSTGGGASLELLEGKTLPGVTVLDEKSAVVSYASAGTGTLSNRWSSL
# Thyrotropin-releasing hormone receptor (Homo sapiens), sequence (P34981 whole entry, looked up): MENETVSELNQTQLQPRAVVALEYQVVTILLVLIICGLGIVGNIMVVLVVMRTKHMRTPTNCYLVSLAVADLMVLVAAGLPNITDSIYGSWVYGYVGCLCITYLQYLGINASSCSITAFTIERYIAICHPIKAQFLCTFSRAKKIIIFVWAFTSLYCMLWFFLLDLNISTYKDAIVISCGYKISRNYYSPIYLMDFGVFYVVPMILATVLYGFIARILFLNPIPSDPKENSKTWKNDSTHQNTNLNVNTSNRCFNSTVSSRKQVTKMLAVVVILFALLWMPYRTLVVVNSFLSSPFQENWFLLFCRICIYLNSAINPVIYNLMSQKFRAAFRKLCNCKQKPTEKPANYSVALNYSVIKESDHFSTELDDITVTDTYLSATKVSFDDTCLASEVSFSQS
# Voltage-gated inwardly rectifying potassium channel KCNH2 (Homo sapiens), sequence (Q12809 whole entry, looked up): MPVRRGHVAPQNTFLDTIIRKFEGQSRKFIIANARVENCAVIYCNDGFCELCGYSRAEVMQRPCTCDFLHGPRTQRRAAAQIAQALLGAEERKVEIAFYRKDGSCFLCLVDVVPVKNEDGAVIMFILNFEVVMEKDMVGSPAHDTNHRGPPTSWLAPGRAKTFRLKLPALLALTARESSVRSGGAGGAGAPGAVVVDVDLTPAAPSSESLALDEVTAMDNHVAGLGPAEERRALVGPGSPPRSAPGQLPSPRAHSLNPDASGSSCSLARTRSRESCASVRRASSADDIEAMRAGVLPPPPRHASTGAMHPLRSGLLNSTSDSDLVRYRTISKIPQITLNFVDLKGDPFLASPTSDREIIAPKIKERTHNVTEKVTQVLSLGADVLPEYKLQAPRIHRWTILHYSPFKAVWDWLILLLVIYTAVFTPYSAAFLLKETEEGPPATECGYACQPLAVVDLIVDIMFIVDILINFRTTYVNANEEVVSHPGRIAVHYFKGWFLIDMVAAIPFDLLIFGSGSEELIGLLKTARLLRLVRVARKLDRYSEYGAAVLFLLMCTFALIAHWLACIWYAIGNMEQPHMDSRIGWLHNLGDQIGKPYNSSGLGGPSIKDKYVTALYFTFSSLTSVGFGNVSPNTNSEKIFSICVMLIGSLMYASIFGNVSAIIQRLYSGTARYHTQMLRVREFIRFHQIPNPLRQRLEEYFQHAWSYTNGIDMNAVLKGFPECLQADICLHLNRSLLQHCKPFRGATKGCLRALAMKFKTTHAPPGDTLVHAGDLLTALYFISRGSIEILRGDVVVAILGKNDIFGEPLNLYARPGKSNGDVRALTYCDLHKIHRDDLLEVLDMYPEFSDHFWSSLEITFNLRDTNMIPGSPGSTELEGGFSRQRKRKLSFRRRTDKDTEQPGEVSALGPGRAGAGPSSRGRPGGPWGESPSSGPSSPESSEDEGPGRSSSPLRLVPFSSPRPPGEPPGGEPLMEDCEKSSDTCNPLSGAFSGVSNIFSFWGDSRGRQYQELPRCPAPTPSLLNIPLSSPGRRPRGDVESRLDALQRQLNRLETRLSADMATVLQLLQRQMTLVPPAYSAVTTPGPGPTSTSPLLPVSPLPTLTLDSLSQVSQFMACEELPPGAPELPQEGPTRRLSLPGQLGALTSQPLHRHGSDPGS
# Glutaminase kidney isoform, mitochondrial (Homo sapiens), sequence (O94925 whole entry, looked up, canonical isoform): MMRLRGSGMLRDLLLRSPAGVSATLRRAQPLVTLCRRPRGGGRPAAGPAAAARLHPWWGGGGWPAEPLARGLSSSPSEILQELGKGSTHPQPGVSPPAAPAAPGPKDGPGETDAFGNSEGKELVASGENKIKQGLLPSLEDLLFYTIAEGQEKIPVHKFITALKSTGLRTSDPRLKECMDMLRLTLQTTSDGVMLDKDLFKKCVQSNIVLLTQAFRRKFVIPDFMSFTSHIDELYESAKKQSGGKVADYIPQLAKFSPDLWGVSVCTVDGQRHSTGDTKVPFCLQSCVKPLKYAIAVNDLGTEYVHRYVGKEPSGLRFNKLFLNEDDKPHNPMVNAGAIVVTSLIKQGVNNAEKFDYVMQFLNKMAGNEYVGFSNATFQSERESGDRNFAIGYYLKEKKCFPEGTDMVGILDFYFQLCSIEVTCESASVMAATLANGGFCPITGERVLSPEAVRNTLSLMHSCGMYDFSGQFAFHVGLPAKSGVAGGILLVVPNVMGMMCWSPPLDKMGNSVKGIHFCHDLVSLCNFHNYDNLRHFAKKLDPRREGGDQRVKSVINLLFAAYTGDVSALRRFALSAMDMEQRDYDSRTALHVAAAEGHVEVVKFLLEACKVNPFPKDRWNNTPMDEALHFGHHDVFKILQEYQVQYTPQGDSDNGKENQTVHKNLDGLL
# phosphoglycerate mutase (Leishmania major), sequence (Q4Q090 1-553): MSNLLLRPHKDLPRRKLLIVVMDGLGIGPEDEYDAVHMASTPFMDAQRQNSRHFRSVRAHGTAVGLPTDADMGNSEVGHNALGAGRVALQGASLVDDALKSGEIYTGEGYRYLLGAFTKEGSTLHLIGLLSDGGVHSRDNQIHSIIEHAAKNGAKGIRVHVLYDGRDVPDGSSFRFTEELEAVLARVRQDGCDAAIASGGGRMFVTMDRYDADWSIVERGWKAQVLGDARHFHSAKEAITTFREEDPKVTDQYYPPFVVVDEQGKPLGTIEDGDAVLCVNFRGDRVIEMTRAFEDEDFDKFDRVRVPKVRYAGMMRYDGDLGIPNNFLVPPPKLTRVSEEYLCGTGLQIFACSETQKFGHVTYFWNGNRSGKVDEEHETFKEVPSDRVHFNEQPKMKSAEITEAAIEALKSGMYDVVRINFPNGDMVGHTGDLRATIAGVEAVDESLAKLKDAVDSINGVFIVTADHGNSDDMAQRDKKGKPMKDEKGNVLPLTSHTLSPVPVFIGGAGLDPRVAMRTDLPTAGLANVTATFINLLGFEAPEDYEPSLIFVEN
# Peptidyl-prolyl cis-trans isomerase NIMA-interacting 1 (Homo sapiens), sequence (Q13526 whole entry, looked up): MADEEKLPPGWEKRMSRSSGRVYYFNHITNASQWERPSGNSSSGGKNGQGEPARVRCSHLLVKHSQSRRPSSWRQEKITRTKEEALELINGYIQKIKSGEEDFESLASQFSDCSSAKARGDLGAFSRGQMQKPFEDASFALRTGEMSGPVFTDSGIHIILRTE
# Ubiquitin carboxyl-terminal hydrolase 1 (Homo sapiens), sequence (O94782 whole entry, looked up): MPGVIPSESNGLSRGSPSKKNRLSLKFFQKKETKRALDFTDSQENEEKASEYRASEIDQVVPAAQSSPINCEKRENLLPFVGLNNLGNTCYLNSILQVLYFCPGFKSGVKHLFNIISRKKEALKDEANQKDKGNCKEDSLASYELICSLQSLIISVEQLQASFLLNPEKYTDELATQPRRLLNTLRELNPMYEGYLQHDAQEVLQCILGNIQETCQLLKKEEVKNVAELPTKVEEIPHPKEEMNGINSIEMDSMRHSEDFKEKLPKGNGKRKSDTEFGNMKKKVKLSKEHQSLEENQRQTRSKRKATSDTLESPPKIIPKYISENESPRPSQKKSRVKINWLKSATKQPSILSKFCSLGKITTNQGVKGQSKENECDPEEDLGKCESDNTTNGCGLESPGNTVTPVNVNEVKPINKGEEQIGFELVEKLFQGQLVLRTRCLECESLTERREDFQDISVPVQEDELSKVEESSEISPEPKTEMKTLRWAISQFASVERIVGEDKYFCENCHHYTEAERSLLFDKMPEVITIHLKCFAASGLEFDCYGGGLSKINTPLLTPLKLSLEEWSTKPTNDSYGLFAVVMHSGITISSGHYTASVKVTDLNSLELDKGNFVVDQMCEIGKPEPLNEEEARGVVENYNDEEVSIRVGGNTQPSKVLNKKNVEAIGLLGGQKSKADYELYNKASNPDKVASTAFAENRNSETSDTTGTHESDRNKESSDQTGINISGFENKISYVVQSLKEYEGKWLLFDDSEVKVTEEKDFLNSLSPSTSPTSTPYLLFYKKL
# Galactokinase (Homo sapiens), sequence (P51570 whole entry, looked up): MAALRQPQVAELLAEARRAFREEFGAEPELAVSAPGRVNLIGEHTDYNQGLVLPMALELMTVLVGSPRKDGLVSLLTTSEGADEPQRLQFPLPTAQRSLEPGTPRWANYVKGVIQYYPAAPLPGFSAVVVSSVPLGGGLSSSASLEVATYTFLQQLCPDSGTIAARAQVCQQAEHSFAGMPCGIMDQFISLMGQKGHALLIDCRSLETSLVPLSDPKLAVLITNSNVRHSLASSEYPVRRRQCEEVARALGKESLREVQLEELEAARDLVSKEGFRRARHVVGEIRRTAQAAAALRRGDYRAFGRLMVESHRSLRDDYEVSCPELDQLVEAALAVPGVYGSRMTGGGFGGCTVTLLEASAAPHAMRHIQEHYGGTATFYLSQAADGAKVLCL
compound,measurement,setting,value
S=C(Nc1ccccc1)Nc1nccs1,outcome,[1],inactive
same,outcome,[2],inactive
same,outcome,[3],inactive
same,outcome,[4],inactive
same,Potency,[5],20.6 µM (active)
same,Potency,[6],inactive
same,activation,[7],1.31% (inactive)
same,outcome,[8],inactive
same,viability change,[8],-0.228%
same,outcome,[9],inactive
same,Potency,[10],inactive
same,Potency,[11],inactive
same,outcome,[12],inactive
same,Potency,[13],inactive
same,Potency,[14],inactive
same,Potency,[15],11.2 µM (active)
same,outcome,[16],inactive
same,outcome,[17],inactive
same,outcome,[18],inactive
same,outcome,[19],inactive
